Laboratory results reported in PubChem BioAssay (NCATS).
Records with an inconclusive call do not appear. A call without a number means that no potency is given here. The source made the active and inactive calls. The call rests on the fitted dose curve; in most records, active means well fitted curve in the direction sought with a large enough effect; inconclusive means small, poorly fitted or top-dose-only effect, or another doubt; inactive means no such curve, though single readings can be large or run the other way.

molecular target: Metallo-beta-lactamase type 2 (Klebsiella pneumoniae) (UniProt C7C422); assay: qHTS to identify inhibitors of the New Delhi Metallo-beta-lactamase (NDM): assay validation screen against the NCATS LOPAC Collection (AID 1794843); conditions: NDM-1 enzyme, nitrocefin hydrolysis, absorbance 485 nm; series mostly up to 38.4 µM;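 further: nitrocefin turnover by NDM-1 measured as 485 nm absorbance at plateau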
Sequence (C7C422 whole entry, looked up): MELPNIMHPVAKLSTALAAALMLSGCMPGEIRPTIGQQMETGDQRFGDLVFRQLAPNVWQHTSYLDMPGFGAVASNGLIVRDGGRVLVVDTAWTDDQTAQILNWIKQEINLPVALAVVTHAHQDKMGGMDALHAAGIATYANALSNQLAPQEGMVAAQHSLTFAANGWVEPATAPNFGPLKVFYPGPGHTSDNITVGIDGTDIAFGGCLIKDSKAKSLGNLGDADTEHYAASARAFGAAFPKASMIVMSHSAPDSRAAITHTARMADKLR
Procedure, shortened: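 NDM-1 at 2 nM final in 50 mM HEPES pH 7.0, 1 uM ZnSO4, 0.01% Tween20, preincubated with LOPAC compounds pinned in DMSO; 50 uM nitrocefin (stock) added. Hydrolysis read as absorbance at 485 nm in the plateau phase.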

| SMILES | Potency |
| --- | --- |
| CC1C(=O)N(C)C(=O)c2nc[nH]c21 (stereo unspecified) | inactive |
| CNc1cc(NS(=O)(=O)c2ccc(N)cc2)nc(NC)n1 | inactive |
| Nc1ncnc2c1ncn2C1CCCC1 | inactive |
| COc1ccccc1N1CCN(CCCNc2c(C)c(=O)n(C)c(=O)n2C)CC1 | inactive |
| Cc1nc2c(OCc3ccccc3)cccn2c1CC#N | inactive |
| O=S(=O)(c1cccc2c(Cl)cccc12)N1CCCNCC1 | inactive |
| Cc1ccc2c(c1)C(N1CCN(C)CC1)=Nc1cccnc1N2 | inactive |
| COC(=O)C(C)(N)Cc1ccc(O)cc1 (stereo unspecified) | inactive |
| CN1C2CCC1CC(OC(c1ccccc1)c1ccccc1)C2 (stereo unspecified) | inactive |
| CC(C)C[C@H](NC(=O)[C@H](O)[C@H](N)Cc1ccccc1)C(=O)O | inactive |
| Cc1cc(Cn2cnc3c2C[C@@H](C(=O)O)N(C(=O)C(c2ccccc2)c2ccccc2)C3)ccc1N | inactive |
| Cc1nc(N=Nc2ccc(S(=O)(=O)O)cc2S(=O)(=O)O)c(COP(=O)(O)O)c(C=O)c1O | inactive |
| NC1C=CC=C(C(=O)O)C1 (stereo unspecified) | inactive |
| Nc1ncnc2c1nc(Sc1ccc(Cl)cc1)n2[C@H]1OC2COP(=O)(O)O[C@@H]2C1O (stereo partly specified) | inactive |
| CC(N)(Cc1ccc(O)cc1)C(=O)O (stereo unspecified) | inactive |
| CCSC(=N)N | inactive |
| Cc1nc2n(c(=O)c1CCN1CCC(c3noc4cc(F)ccc34)CC1)CCCC2O (stereo unspecified) | inactive |
| Nc1ncnc2c1nc(Br)n2C1OC2COP(=O)(O)O[C@@H]2C1O (stereo partly specified) | inactive |

| SMILES | Potency |
| --- | --- |
| CCn1c(=O)[nH]c2cc(Cl)c(Cl)cc21 | inactive |
| CN1CCC2(CCN3CCc4c(oc5ccccc45)C3C2)N(C)C1=O (stereo unspecified) | inactive |
| CCN(CC)CCOC(=O)c1cc(Cl)c(N)cc1OC | inactive |
| NOCC(=O)O | inactive |
| COc1ccc2c(c1)c(CC(=O)O)c(C)n2Cc1ccc(Cl)cc1 | inactive |
| CC(C)(C)c1ccc(/C=C/C(=O)Nc2ccc3c(c2)OCCO3)cc1 | inactive |
| CC(N)=O | inactive |
| Nc1ncnc2c1c(-c1ccc(Oc3ccccc3)cc1)cn2C1CCCC1 | inactive |
| Oc1ccc(Cn2cc[nH]c2=S)cc1 | inactive |
| N#CC(=C(\N)Sc1ccccc1N)/C(C#N)=C(/N)Sc1ccccc1N | inactive |
| O=C(OCCN1CCOCC1)C1(c2ccccc2)CCCCC1 | inactive |
| CC1=C(/C=C/C(C)=C/C=C/C(C)=C\C(=O)O)C(C)(C)CCC1 | inactive |
| N#Cc1cc2nc(O)c(O)nc2cc1[N+](=O)[O-] | inactive |
| N[C@@H](CS(=O)O)C(=O)O | inactive |
| O=C(O)C1CCCNC1 (stereo unspecified) | inactive |
| CCN(c1nc(N)c(C(=O)N=C(N)N)nc1Cl)C(C)C | inactive |
| CSC(N)=NCCC[C@H](N)C(=O)O | inactive |
| CCCCCCCCCC(=O)NC(CN1CCOCC1)[C@H](O)c1ccccc1 (stereo partly specified) | inactive |
